Assay outcomes: PubChem, National Center for Advancing Translational Sciences (NCATS)
Sampled rows, rich in hits. Any-hit rate of the full collection: about 5.8%.
PINK1 modulator – PINK1 expression modulation | actives 0.2% (n = 410,000) | PINK1 immunofluorescence, high-content cytometry, 24 h | Potency, µM (top dose mostly 76.6 µM), for inactives: top-dose activation (PINK1 increase), most hits filed as activators; active = well fitted activation curve with a large enough effect; inconclusive = small, poorly fitted or top-dose-only effect; cell line not stated here; also: % of control where 0% means no effect; nearly all actives have a fitted effect of over 65% in size
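PINK1 protein level read as immunofluorescence by microplate cytometer in a fixed, stained stable cell line after 24 h exposure to five compound concentrations, with CCCP as control.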
KB-3-1 cytotox – kills parental KB-3-1 adenocarcinoma cells. KB-3-1 viability, CellTiter-Glo ATP luminescence, 72 h. Potency, µM (titrated, usually from 46.1 µM), actives largely listed as cytotoxic. actives 1.4% (n = 400,000). AID 1347075; also: % is scaled to controls: 0 for no effect and ±100 for the full control effect; nearly all actives have a fitted effect of over 60% in size
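Cytotoxicity measured as CellTiter-Glo luminescence after 72 h at 37 C. Compound titrations were pinned onto drug-naive KB-3-1 parental adenocarcinoma cells grown in DMEM with 10% FBS, and normalized data fitted to concentration-response curves.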
MCF10A rerep – induces DNA re-replication in MCF 10a normal breast cells; MCF 10A DNA re-replication, Hoechst nuclear intensity, 48 h; Potency, µM (series often up to 46.1 µM), for the others: at the highest dose activity, positive = re-replication, hits mostly activators; actives 2.9% (n = 350,000); also: % of control where 0% means no effect; nearly all actives have a fitted effect of over 50% in size
SW480 rereplic – inducers of DNA re-replication in SW480 colon cancer cells. actives 1.8% (n = 340,000). SW480 DNA re-replication, Hoechst DNA content imaging, 48 h. Potency, µM (titrated, usually from 46.1 µM), for the others: at the highest dose re-replication activation, hits mostly activators. AID 624297; also: % of control where 0% means no effect; nearly all actives have a fitted effect of over 55% in size
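Quantitative HTS format with DMSO vehicle controls; 48 hr drug incubation at 37 C, then 40 min Hoechst staining and scanning imager measurement at 405 nm excitation.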
12-LOX inh – inhibitors of human 12S-lipoxygenase ALOX12; P18054; actives 1.1% (n = 580,000); Potency, µM (highest dose often 108 µM), inactives show at the top dose activity change, negative = inhibition, usual class: inhibitors; purified 12hLO, xylenol orange hydroperoxide absorbance; also: % is scaled to controls: 0 for no effect and ±100 for the full control effect
Target sequence (P18054 whole entry, looked up): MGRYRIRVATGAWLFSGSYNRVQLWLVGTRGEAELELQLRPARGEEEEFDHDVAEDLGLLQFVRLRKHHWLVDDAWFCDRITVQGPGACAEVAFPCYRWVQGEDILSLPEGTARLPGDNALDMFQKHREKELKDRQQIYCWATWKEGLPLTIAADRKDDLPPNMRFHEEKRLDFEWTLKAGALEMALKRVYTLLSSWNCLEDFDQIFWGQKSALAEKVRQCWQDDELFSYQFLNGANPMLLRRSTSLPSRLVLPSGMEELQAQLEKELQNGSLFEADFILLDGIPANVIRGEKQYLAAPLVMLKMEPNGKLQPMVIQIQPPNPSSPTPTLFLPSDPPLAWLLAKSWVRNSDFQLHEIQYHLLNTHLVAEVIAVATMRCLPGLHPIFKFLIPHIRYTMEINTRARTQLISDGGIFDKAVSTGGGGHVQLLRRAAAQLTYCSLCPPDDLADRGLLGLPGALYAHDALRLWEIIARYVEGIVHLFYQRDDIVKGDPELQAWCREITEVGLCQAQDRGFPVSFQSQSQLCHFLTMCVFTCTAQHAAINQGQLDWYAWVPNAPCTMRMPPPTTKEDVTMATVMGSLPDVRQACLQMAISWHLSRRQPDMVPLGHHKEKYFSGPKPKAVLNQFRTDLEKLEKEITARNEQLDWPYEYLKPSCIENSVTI
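Hydroperoxide product was detected by ferrous iron/xylenol orange as the 573 to 405 nm absorbance ratio. Arachidonic acid at 40 uM (final) was turned over for 30 min at room temperature by 150 nM human 12hLO, pH 7.0 Hepes buffer, after 15 min compound preincubation.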
KB-V1 MDR tox – KB-V1 MDR subline cytotoxicity; KB-V1 MDR cells viability, CellTiter-Glo, 72 h; Potency, µM (highest dose often 46.1 µM), hits mostly cytotoxic; actives 3.4% (n = 400,000); AID 1347076; also: % is scaled to controls: 0 for no effect and ±100 for the full control effect; nearly all actives have a fitted effect of over 60% in size
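qHTS viability screen in drug-selected KB-V1 MDR cells: 72 h compound treatment at 37 degrees C, ATP luminescence end point.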
An asterisk follows results filed as active; i = inactive; u = inconclusive; x = no result given; [ ] = dose if it differs, or a comment. Unless noted, calls follow the shape of the dose curve; as a rule, active = well fitted curve in the direction sought with a large enough effect; inconclusive = small, poorly fitted or top-dose-only effect, or another doubt; inactive = no such curve, though single readings can be large; an effect the other way counts as inactive or inconclusive. Potency is read from the fitted curve at half-maximal effect.

SMILES | PINK1 modulator | KB-3-1 cytotox | MCF10A rerep | SW480 rereplic | 12-LOX inh | KB-V1 MDR tox
CC(C)(C)c1ccc(N/N=C(\C#N)S(=O)(=O)C(C)(C)C)cc1 | 40µM* | u | 6% | 7% | -16% | u
CC(=O)c1ccc(-n2cc(-c3ccc(C(C)(C)C)cc3)[n+]3c2SCCC3)cc1 | 1% | u | -48% | -12% | 1% | i
CC(Oc1ccc(C(C)C)cc1)C(N)=O (centres undefined) | x | x | x | x | -39% | x
COc1ccc(Nc2oc(COc3ccccc3C)nc2C#N)cc1 | x | x | x | x | 43% | x
COc1ccc(S(=O)(=O)NCc2ccccn2)cc1NC(=O)c1ccccc1F | 5% | 1.5µM* | 13µM* | 5.8µM* | -5% | 1.8µM*
CC(CCc1ccccc1)NC(=O)N1CCN(S(=O)(=O)c2ccc(F)cc2)CC1 (centres undefined) | x | x | x | x | 10% | x
COc1ccc(CCNc2nc(-c3cccnc3)nc3ccccc23)cc1OC | 0% | i | u | u | -15% | 8.2µM*
O=C(NC[C@H]1CCCO1)c1cccc2c1C(=O)c1ccc(-c3ccc(F)cc3OCc3ccccc3)cc1S2(=O)=O | 1% | i | u | 14% | u | u
CCOc1ccccc1NC(=S)Nc1ccccc1F | 1% | i | u | -2% | u | i
O=C(Nc1ccc2c(c1)CCC2)c1ccc2ccccc2c1 | x | x | x | x | -40% | x
CCOC(=O)CC(=O)Nc1ncnc2c1C(c1ccccc1)c1c(ccc3ccccc13)O2 (centres undefined) | 4% | i | -18% | 1% | -7% | i
COCCn1nnnc1C(c1ccccn1)N1CCN(c2cc(Cl)ccc2C)CC1 (centres undefined) | 1% | i | 1% | 1% | 0%[57.4 µM] | i
Cc1ccc2cc(CN(CC3CCCO3)C(=S)Nc3ccccc3)c(=O)[nH]c2c1C (centres undefined) | 6% | 7.3µM* | 2.6µM* | 5.2µM* | -22% | 2.3µM*
Cc1cccc(NC(=O)c2cccc(Cn3cc(Br)c([N+](=O)[O-])n3)c2)c1C | 4% | u | -4% | -2% | -9% | 12µM*
COC(=O)c1cn(C(=O)c2ccc(OC)cc2)c2ccccc12 | 2% | u | 5.8µM* | 2.3µM* | -5% | i
CC#CC[N+](C)(C)CCCCCCCCCCCC | -1% | u | u | u | -1% | i
Cc1ccc(N2C(=O)c3cccc4c(N)ccc(c34)C2=O)c2cccnc12 | 40µM* | u | u | u | -12% | 0.58µM*
O=C(CC1Nc2ccccc2NC1=O)Nc1cccc(C(F)(F)F)c1 (centres undefined) | x | x | x | x | 7% | x
CCOc1ccc(N(Cc2cc3cc(OC)ccc3[nH]c2=O)S(C)(=O)=O)cc1 | 4%[38.3 µM] | i | -1% | -13% | u | 15µM*
O=C(CCC(=O)OCc1ccccc1F)Nc1ccc2c(c1)oc1ccccc12 | x | x | x | x | 27% | x
O=C(N/N=C\c1c(O)ccc2ccccc12)c1ccc(Cn2cccn2)o1 | u | 16µM* | 10µM* | u | -28% | u
CC(=O)OCC1(C)CN(c2ccccc2)NC1=O (centres undefined) | -1% | i | 13% | -1% | 40µM* | i
O=C(NCc1cccnc1)c1ccc(COc2ccc3c(c2)CCC3)o1 | 0%[38.3 µM] | i | u | 9% | 3% | 18µM*
O=C(Cc1cccc2ccccc12)Nc1nc2ccccc2[nH]1 | 2%[38.3 µM] | i | 0% | u | 12% | 18µM*
COc1ccc(C(=O)c2nc3c(n2O)CCCCC3)cc1 | 0% | i | 3% | -9% | u | i
SMILES | PINK1 modulator | KB-3-1 cytotox | MCF10A rerep | SW480 rereplic | 12-LOX inh | KB-V1 MDR tox
COc1ccc2c(c1)c(CN1C[C@@H](C(N)=O)[C@H](c3nc(C)no3)C1)cn2C(C)C | x | x | x | x | 27% | x
Cc1cc(N2CCOCC2)n2ncc(-c3ccc(Cl)cc3)c2n1 | 5% | i | 6% | 21µM* | 0% | i
CCN1CCN(c2nc(NCCO)c3ccccc3n2)CC1 | -1% | i | 26% | -1% | -9% | i
Oc1ccc(Nc2nc(-c3ccc(O)cc3)cs2)cc1 | 3%[38.3 µM] | u | 13µM* | u | u | i
NNC(=S)Nc1ccc(S(=O)(=O)N2CCOCC2)cc1 | -1% | i | 0% | 3% | -2% | u
O=C(Nc1ccccc1)c1nc(S(=O)(=O)Cc2ccccc2F)ncc1Cl | 13% | i | x | x | x | i
CC1Cc2ccccc2N1C(=O)CSc1nnc(-c2ccc(S(=O)(=O)N3CCCC3)cc2)o1 (centres undefined) | 9%[38.3 µM] | i | 2% | 1% | 0% | 2.1µM*
CCN(C1CCCCC1)S(=O)(=O)c1ccc(S(=O)(=O)NCCc2ccncc2)cc1 | 2%[38.3 µM] | i | u | 11% | 21% | 21µM*
CC(=O)c1ccccc1-c1csc2ncnc(Sc3nnnn3C)c12 | 25% | u | u | u | -9% | u
C=CCn1c(-c2ccccn2)n[nH]c1=S | 0% | i | x | x | 10µM* | i
C/C(=N/NC(=O)c1cccs1)c1ccccc1 | x | x | x | x | -24% | x
Cc1ccc2c3c1C(=O)C(=O)N3C(C)(C)CC2C (centres undefined) | 3%[38.3 µM] | i | 26µM* | u | 6% | i
COc1cc(NC(=O)CSc2nc3cc(C)[nH]c3c(=O)n2C)cc(OC)c1OC | x | x | x | x | -6% | x
O=C(O)COc1ccc(/C=N/n2c(COc3ccccc3)nc3ccccc3c2=O)cc1 | 2% | i | 9% | -5% | -1% | i
CS(=O)(=O)N(CCCC(=O)Nc1ccccc1C(=O)NCC1CCCO1)c1ccccc1 (centres undefined) | x | x | x | x | 20% | x
CSc1ccc(/C=C/c2nc3ccccc3n2S(=O)(=O)c2cccc(Cl)c2)cc1 | u | 15µM* | x | x | -18% | i
CCOc1cc(/C=C2/NC(=O)NC2=O)ccc1OCc1ccc(Cl)cc1 | x | x | x | x | 26% | x
O=C(C[n+]1cc(Br)cc2ccccc21)c1ccc(O)c(O)c1 | 6% | u | x | x | x | i
CCOC(=O)[C@]12CCC=C1N(Cc1ccc3c(c1)OCO3)C(=O)[C@H](CC(=O)NCC13CC4CC(CC(C4)C1)C3)C2 | 0% | u | x | x | -7% | 23µM*
CCOC(=O)c1ccc(S(=O)(=O)Nc2ccc3cn[nH]c3c2)cc1 | 0% | u | 5% | 1% | u | 18µM*
Cc1ccc2oc(C(=O)NC3CCS(=O)(=O)C3)cc(=O)c2c1 (centres undefined) | 1% | i | 1% | 21µM* | 3% | u
COc1ccc(NC(=O)c2nc(C)c(C3(C)CC(c4cccnc4)=NO3)s2)cc1 (centres undefined) | 3% | 4.6µM* | u | 7.3µM* | 2% | u
COc1ccc(C)cc1NC(=O)C(=O)c1cn(CC(=O)N2CCOCC2)c2ccccc12 | x | x | x | x | 52% | x
Cc1nc(NS(=O)(=O)c2ccccc2)sc1C(C)(C)C | 11% | i | -1% | -138% | -17% | 18µM*
